Measured values: PubChem BioAssay (NCI)
This is part of a sample that, as a whole, favours compounds with a hit. Of some 79,000 tested, about 15% had one in any assay. The source made the active and inactive calls. No stated cut-off is given here; in the data, active means growth inhibition above about 70%; inactive means the rest.

Columns and labels:
[1] = NCI Yeast Anticancer Drug Screen. Data for the rad50 strain (AID 155);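 further: 0% = growth of vehicle-only cultures of the same strain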; details: S. cerevisiae rad50 strain growth inhibition, stronger effect = higher value
How it was run: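 A DNA repair-deficient yeast mutant serves as the test organism; compound-induced growth inhibition is calculated against vehicle-treated cells.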

[2] = NCI Yeast Anticancer Drug Screen. Data for the mec2-1 strain (AID 157); details: S. cerevisiae mec2-1 strain, stronger effect = higher value
How it was run: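 Test agents were screened against the mec2-1 yeast strain, with defined DNA repair or cell cycle alteration. Growth was scored as inhibition against vehicle-only controls.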

[3] = NCI Yeast Anticancer Drug Screen. Data for the sgs1 mgt1 strain (AID 161);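 further: 0% = growth of cultures given vehicle only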; details: S. cerevisiae sgs1 mgt1 strain, stronger effect = higher value
How it was run: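 Genetically altered yeast, compound exposure, growth inhibition relative to vehicle.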

[4] = NCI Yeast Anticancer Drug Screen. Data for the cln2 rad14 strain (AID 165);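 further: 0% = growth equal to vehicle treated cultures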; details: S. cerevisiae cln2 rad14 strain, stronger effect = higher value
How it was run: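 Growth of compound-exposed yeast (cln2 rad14 genotype) measured and expressed as inhibition relative to vehicle.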

[5] = NCI Yeast Anticancer Drug Screen. Data for the bub3 strain (AID 167); details: S. cerevisiae bub3 mutant strain, stronger effect = higher value
How it was run: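 Inhibition values come from growth of compound-treated mutant yeast normalised to vehicle-treated controls.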

[6] = NCI Yeast Anticancer Drug Screen. Data for the mlh1 rad18 strain (AID 175); details: S. cerevisiae mlh1 rad18 strain growth inhibition, stronger effect = higher value
How it was run: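 In this whole-cell yeast screen, a strain with altered DNA damage repair is challenged with compound, and its growth is measured against matched vehicle-treated controls.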

[7] = at 5.0 µM (retest, dose inferred, filed as 0.5)
[8] = at 50.0 µM (retest, dose inferred, filed as 5.0)

Measured: growth inhibition

CCC(=O)c1cc2ccccc2c2ccccc12
active: [5]; [8] 74% | [5]; at 50.0 µM 75.8%
inactive: [1]; [7] 4% | [1]; [8] 44% | [1]; at 50.0 µM 66.3% | [2]; [7] 0% | [2]; [8] 20% | [2]; at 50.0 µM 39% | [3]; [7] 0% | [3]; [8] 40% | [3]; at 50.0 µM 37.3% | [4]; [7] -3% | [4]; [8] 0% | [4]; at 50.0 µM 9.9% | [5]; [7] 5% | [6]; [7] -2% | [6]; [8] 61% | [6]; at 50.0 µM 41.5%

BrC1=CC(Br)=C2N=C(C(Br)(Br)Br)N=C3N=C(C(Br)(Br)Br)N=C1N32
inactive: [1]; [7] 27% | [2]; [7] 15% | [3]; [7] 20% | [4]; [7] 5% | [5]; [7] 0% | [6]; [7] 30%
active: [1]; [8] 97% | [1]; at 50.0 µM 99% | [2]; [8] 98% | [2]; at 50.0 µM 99.5% | [3]; [8] 99% | [3]; at 50.0 µM 99.8% | [4]; [8] 97% | [4]; at 50.0 µM 98.2% | [5]; [8] 97% | [5]; at 50.0 µM 99.2% | [6]; [8] 97% | [6]; at 50.0 µM 99%

O=C(O)C(Cc1ccc(O)cc1)NC(=O)N(c1ccccc1)c1ccccc1 (configuration not stated)
inactive: [1]; [7] 0% | [1]; [8] 38% | [1]; at 50.0 µM 17.2% | [2]; [7] -11% | [2]; [8] 52% | [2]; at 50.0 µM 25.1% | [3]; [7] -205% | [3]; at 50.0 µM 30.8% | [4]; [7] 3% | [4]; [8] 39% | [4]; at 50.0 µM 61.6% | [5]; [7] 2% | [5]; [8] 28% | [5]; at 50.0 µM 19% | [6]; [7] -4% | [6]; at 50.0 µM 28.5%
active: [3]; [8] 79% | [6]; [8] 74%

O=C(CN(Cc1ccccc1)Cc1ccccc1)N1CCc2c([nH]c3ccccc23)C1c1cccnc1 (configuration not stated)
active: [1]; at 50.0 µM 86.8% | [2]; at 50.0 µM 86.5% | [3]; at 50.0 µM 84.1% | [4]; at 50.0 µM 88.3% | [5]; at 50.0 µM 87.5% | [6]; at 50.0 µM 85%
inactive: [1]; [7] 29% | [1]; [8] 29% | [2]; [7] 27% | [2]; [8] 27% | [3]; [7] 8% | [3]; [8] 8% | [4]; [7] 19% | [4]; [8] 19% | [5]; [7] 11% | [5]; [8] 11% | [6]; [7] 32% | [6]; [8] 32%

O=C1C(=O)c2ccccc2C=C1C1CCCCC1
inactive: [1]; [7] 13% | [1]; [8] 64% | [2]; [7] 19% | [3]; [7] 14% | [3]; [8] 63% | [4]; [7] 1% | [4]; [8] 43% | [5]; [7] 6% | [5]; [8] 63% | [5]; at 50.0 µM 64% | [6]; [7] 18%
active: [1]; at 50.0 µM 85% | [2]; [8] 72% | [2]; at 50.0 µM 78.2% | [3]; at 50.0 µM 91% | [4]; at 50.0 µM 71.5% | [6]; [8] 80% | [6]; at 50.0 µM 91%

CCC[CH2][Sn]([Cl])([CH2]CCC)[S]/C(C#N)=N/N=C/c1ccc(N(C)C)cc1
active: [1]; [7] 97% | [1]; [8] 98% | [1]; at 50.0 µM 98.2% | [2]; [7] 97% | [2]; [8] 98% | [2]; at 50.0 µM 98.8% | [3]; [7] 97% | [3]; [8] 98% | [3]; at 50.0 µM 98.8% | [4]; [7] 99% | [4]; [8] 98% | [4]; at 50.0 µM 97.9% | [5]; [7] 97% | [5]; [8] 98% | [5]; at 50.0 µM 98.8% | [6]; [7] 98% | [6]; [8] 97% | [6]; at 50.0 µM 98.7%

Oc1ccc(Br)cc1-c1nc2cc(Cl)c(Cl)cc2nc1-c1cc(Br)ccc1O
inactive: [1]; [7] 48% | [2]; [7] 46% | [3]; [7] 44% | [4]; [7] 47% | [5]; [7] 45% | [6]; [7] 48%
active: [1]; [8] 80% | [1]; at 50.0 µM 81.2% | [2]; [8] 85% | [2]; at 50.0 µM 86.3% | [3]; [8] 88% | [3]; at 50.0 µM 88.6% | [4]; [8] 91% | [4]; at 50.0 µM 86.1% | [5]; [8] 86% | [5]; at 50.0 µM 81.7% | [6]; [8] 90% | [6]; at 50.0 µM 80.7%

Cc1nc(N)sc1N=Nc1ccccc1Br
inactive: [1]; [7] -20% | [2]; [7] -11% | [3]; [7] 0% | [4]; [7] -5% | [4]; [8] 62% | [5]; [7] -1% | [6]; [7] 34%
active: [1]; [8] 89% | [1]; at 50.0 µM 88% | [2]; [8] 97% | [2]; at 50.0 µM 94.2% | [3]; [8] 93% | [3]; at 50.0 µM 92.1% | [4]; at 50.0 µM 91.3% | [5]; [8] 91% | [5]; at 50.0 µM 95.8% | [6]; [8] 96% | [6]; at 50.0 µM 95.8%

CSCCC(NC(=O)C(CCSC)NS(=O)(=O)Cc1ccccc1)C(=O)O (configuration not stated)
inactive: [1]; [7] -6% | [1]; [8] -4% | [2]; [7] -4% | [2]; [8] -3% | [3]; [7] -6% | [3]; [8] -6% | [3]; at 50.0 µM 48.5% | [4]; [7] -2% | [4]; [8] -12% | [5]; [7] -4% | [5]; [8] -3% | [6]; [7] -4% | [6]; [8] -5%
active: [1]; at 50.0 µM 98.9% | [2]; at 50.0 µM 99.6% | [4]; at 50.0 µM 98.7% | [5]; at 50.0 µM 99.2% | [6]; at 50.0 µM 99.2%
